Publication PMC4552634, “A New Set of Chemical Starting Points with Plasmodium falciparum Transmission-Blocking Potential for Antimalarial Drug Discovery” (PLoS ONE, 2015)
Out of some 13,000 compounds screened, about 3,200 (25%) showed an effect of 50% or more. The list shows a part of the results.

Each compound was assayed on P. falciparum stage V gametocytes. Settings: 48 h, 5 µM; inhibitor.
Parameters: BacTiter-Glo ATP luminescence viability of purified stage V gametocytes in 384-well plates, per cent inhibition versus DMSO

Row | Structure (SMILES) | % Inhibition [%]
1 | CCn1ccc2c(N3CCCC3=O)cc(C(=O)N[C@@H](Cc3ccccc3)[C@H](O)CNC(C)(C)CCCC(C)C)cc21 [TCMDC-135313] | 55.34
2 | CCN(CC)CCN(Cc1ccc(-c2ccc(C(F)(F)F)cc2)cc1)C(=O)Cn1c(CCc2ccc(F)c(F)c2F)nc(=O)c2ccccc21 [TCMDC-140952] | 68.69
3 | COc1cc2cc(-c3nc4ccccc4[nH]3)c(N)nc2cc1OC [TCMDC-125600] | 19.66
4 | COC(=O)c1ccc(CC(C)NCC(O)c2cccc(Oc3cccc(C(F)(F)F)c3)c2)cc1 (centres unmarked) [TCMDC-131489] | 30.29
5 | Cc1[nH]c(C)c(-c2ccc(Cl)cc2Cl)c(=O)c1Br [TCMDC-137428] | 6.285
6 | CC(C)CSc1cc(C(=O)Nc2cc(Cl)ccc2O)ccn1 [TCMDC-138874] | -25.81
7 | c1ccc(CN2CCC(NCc3ccccc3-c3ccc(CNCc4ccc5c(c4)OCO5)cc3)CC2)cc1 [TCMDC-140475] | 90.32
8 | CN1CCN(c2nsc3ccc(-c4ccc(NC(=O)Nc5cc(C(F)(F)F)ccc5F)cc4)cc23)CC1 [TCMDC-133435] | 89.92
9 | O=C(Nc1ccc2c(c1)CNCC2)c1ccc(-c2ccc(Cl)cc2)cc1 [TCMDC-141479] | 71.62
10 | CS(=O)(=O)O.Nc1nc(NCC2CCC(CNS(=O)(=O)c3cccc4ccccc34)CC2)nc2ccccc12 (centres unmarked) [TCMDC-124251] | -1.432
11 | CCCCC(CC)C(=O)C(NC(=O)[C@H](CSC(c1ccccc1)(c1ccccc1)c1ccccc1)NC(=O)OC(C)(C)C)C(=O)OC (stereo partly drawn) [TCMDC-138083] | 0.3187
12 | CCN(CC)/C(=N/C(=N)Nc1ccc(Br)cc1)NCCCCCCN/C(=N\C(=N)Nc1ccc(Br)cc1)N(CC)CC [TCMDC-131814] | 118.9
13 | Cc1ccc(-n2cc(CNCCc3ncc(C)[nH]3)c(-c3ccc(F)cc3)n2)cc1 [TCMDC-124685] | 44.13
14 | COc1ccccc1C1CN(Cc2coc3ccccc3c2=O)Cc2ccccc2O1 (centres unmarked) [TCMDC-124669] | 4.679
15 | CC(C)C1c2ccc(O)cc2CC2C(=O)N(C3CCCCC3)C(=O)N21 (centres unmarked) [TCMDC-138120] | 28.46
16 | CCc1cn2c3c(cc(C(=O)N[C@@H](Cc4cc(F)cc(F)c4)[C@H](O)CNC4CC4)cc13)N(C)S(=O)(=O)CC2 [TCMDC-135673] | 30.94
17 | COc1cc2c(cc1S(=O)(=O)c1ccc(NC(=O)c3cccc(C(F)(F)F)c3)cc1)CCN(C)CC2 [TCMDC-133791] | -4.764
18 | Nc1c2ccccc2nc2ccc(Cl)cc12 [TCMDC-132029] | 93.03
19 | Cc1ccc2cc(NC(=O)c3cccc(C(=O)Nc4ccc5nc(C)ccc5c4)n3)ccc2n1 [TCMDC-139460] | -22.62
20 | CCCCCN1CCCCC(NS(=O)(=O)c2ccc(C(=O)Nc3cccc(C(F)(F)F)c3)cc2)C1 (centres unmarked) [TCMDC-132778] | -0.2647
21 | Fc1cc(Cl)ccc1Nc1ccnc2cc(-c3scnc3CNCCN3CCOCC3)ccc12 [TCMDC-138442] | 15.08
22 | Brc1ccc(Nc2nc3ccccc3nc2Nc2ccc(Br)cc2)cc1 [TCMDC-125776] | -38.43
23 | O=C(/C=C/c1ccc(F)cc1)NC1CCC(CCN2CCc3ccc(-n4cccn4)cc3CC2)CC1 (stereo not drawn) [TCMDC-140323] | -53.18
